Screens from PubChem.
In the library only some 19% were active in any assay of this set; here they are far more common.
HT1080 IDH1KD tx: qHTS for induction of synthetic lethality in tumor cells producing 2HG: qHTS for the HT-1080-IDH1KD cell line | Potency, µM (top dose mostly 46.1 µM), without a hit: at the top dose activity, negative = toxicity, hits mostly cytotoxic | HT-1080 IDH1 knockdown viability, ATP luminescence, 48 h | AID 686971, 2013 | hit rate 2% among 360,000;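 also: potency is read from the fitted curve at half-maximal effect; 0% = DMSO wells and -100% = cell-free medium wells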
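% activity derives from luminescence (CellTiter-Glo), normalised to DMSO and no-cell wells. HT-1080-IDH1KD cells, 750/well, had 48 h compound exposure at 37 °C.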
uPA generation: qHTS for Inhibitors of Cell Surface uPA Generation; cell surface uPA generation assay, qHTS; hit rate 0.31% among 330,000; Potency, µM (doses to about 38.3 µM), for inactives: at the top dose activity change, negative = inhibition, hits mostly inhibitors; active = well fitted inhibition curve with a large enough effect; inconclusive = small, poorly fitted or top-dose-only effect; inactive = no such curve, though single readings can be large or run the other way; tested in mouse RAW 264.7 cells; also: potency is read from the fitted curve at half-maximal effect; nearly all actives have a fitted effect of over 55% in size
TDP1 cell CPT: qHTS for Inhibitors of human tyrosyl-DNA phosphodiesterase 1 (TDP1): qHTS in cells in presence of CPT | Potency, µM (top dose mostly 46.2 µM), for inactives: at the top dose activity change, negative = growth inhibition, hits mostly inhibitors | chicken DT40 Tdp1-/-;hTDP1 cells + 20 nM CPT, ATP luminescence, 48 h | hit rate 12% among 420,000 | AID 686979, 2013; also: potency is read from the fitted curve at half-maximal effect; nearly all actives have a fitted effect of over 55% in size
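Cell growth measured by CellTiter-Glo luminescence after a minimum 48 h, 37 C compound exposure with 20 nM CPT in Tdp1-knockout DT40 cells stably expressing hTDP1, seeded 400/well; qHTS titration format.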
HT1080NT lethal: qHTS for induction of synthetic lethality in tumor cells producing 2HG: qHTS for the HT-1080-NT fibrosarcoma cell line. AID 686970, 2013. Potency, µM (doses to about 46.1 µM), for inactives: top-dose activity, negative = less viability, usual class: cytotoxic. hit rate 1.6% among 360,000. HT-1080-NT fibrosarcoma viability, CellTiter-Glo ATP luminescence, 48 h;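 also: NT is the 2HG producing partner of a matched IDH1 knockdown line; potency is read from the fitted curve at half-maximal effect; 0% = DMSO-treated cells and -100% = media-only wells without cells; nearly all actives have a fitted effect of over 55% in size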
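HT-1080-NT; 750 cells/well; 5% FBS RPMI; 48 h compound, 37 degrees C; CellTiter-Glo luminescence; curve fitting and curve-class assignment.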
DT40 TDP1 no CPT: qHTS for Inhibitors of human tyrosyl-DNA phosphodiesterase 1 (TDP1): qHTS in cells in absence of CPT. DT40 Tdp1-/- hTDP1 cells, no CPT, ATP luminescence, 48 h. Potency, µM (doses to about 46.2 µM), for the others: at the top dose activity change, negative = growth inhibition, actives largely listed as inhibitors. hit rate 15% among 420,000. AID 686978, 2013; also: potency is read from the fitted curve at half-maximal effect; nearly all actives have a fitted effect of over 55% in size
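Seeded 400 DT40-hTDP1 cells/well (vehicle DMSO, no 20 nM CPT); pinned compounds; ≥48 hr at 37 °C; CellTiter-Glo luminescence as viability measure.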
IL-1B inflam inh: qHTS for Inhibitors of Inflammasome Signaling: IL-1-beta AlphaLISA Primary Screen. THP-1 LPS/ATP IL-1B secretion, AlphaLISA, 16 h; hits give low values. activity change, % at 57.5 µM. hit rate 4.7% among 360,000. AID 743279, 2014; in the data active = activity change below about -50%; inconclusive = mostly about -30% to -49%
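Secreted IL-1B measured by AlphaLISA bead assay after 16 h compound exposure of THP-1 cells; compounds (final up to 57.5 uM) added 1 h before LPS (250 ng/mL) and ATP (1.25 mM) stimulation; lower signal means less secretion.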
* = called active by the depositor; ? = inconclusive; . = no result shown; [ ] = dose if it differs, or a comment. Unless noted, calls follow the shape of the dose curve; as a rule, active = well fitted curve in the direction sought with a large enough effect; inconclusive = small, poorly fitted or top-dose-only effect, or another doubt; inactive = no such curve, though single readings can be large; an effect the other way counts as inactive or inconclusive. Unless noted, % is scaled to controls: 0 for no effect and ±100 for the full control effect.

SMILES | HT1080 IDH1KD tx | uPA generation | TDP1 cell CPT | HT1080NT lethal | DT40 TDP1 no CPT | IL-1B inflam inh
Cc1ccc(CNC(=O)C(=O)NCC(c2cccs2)S(=O)(=O)c2cccs2)cc1 (stereo not drawn) | . | . | ? | . | -11.2% | .
O=C(Nc1nc2c(F)cc(F)cc2s1)c1ccccn1 | 6.51µM* | -12.9% | 0.651µM* | ? | 0.731µM* | -0.7
Cc1cc(-c2ccccc2)nc2oc(C(=O)NN)c(N)c12 | -10.5% | 1.9% | ? | -2.3% | ? | 24.6
Cc1ccccc1C(=O)Nc1cccc(-c2nc3cccnc3s2)c1 | . | . | ? | . | 18.4µM* | .
CCN(CC)S(=O)(=O)c1ccc(NC(=O)COC(=O)CNC(=O)C2CCCCC2)cc1 | -0.8% | 0.7% | -5.0% | -13.9% | 0.5% | 2.0
Cc1cc(N/N=C/c2cccc(Cl)c2)nc(NCc2ccccc2)n1 | ? | -5.6% | 8.2µM* | ? | 7.31µM* | -77.2*
Cn1c(=O)c2c(ncn2CC(=O)N/N=C/C(Br)=C/c2ccccc2)n(C)c1=O | -1.9% | -0.9% | 2.31µM* | -0.9% | 3.66µM* | -18.7
CC(C)(C)[C@H]1C=C(C(N)=O)O[C@@H](OCCCCO)C1 | -6.7% | 5.6% | -21.8% | 0.3% | -26.3% | 3.5
COc1ccc(-c2cc(C(F)(F)F)n3ncc(C(=O)N4CCCCC4c4cccnc4)c3n2)cc1 (stereo not drawn) | 0.5% | 0.0% | 16.4µM* | -2.0% | ? | -8.0
COc1ccc(-c2[nH]c(-c3cccc(OC)c3)nc2SCC(=O)Nc2ccc3c(c2)OCO3)cc1 | . | . | 16.4µM* | . | ? | .
O=C(NCc1nc2ccccc2[nH]1)C1=C[C@H](C2CCCCC2)C[C@H](OCCCCO)O1 | 0.4% | -4.3% | 23.1µM* | 5.4% | 16.4µM* | 6.0
CCN1C(=O)CC(Sc2ccccc2C(=O)O)C1=O (stereo not drawn) | 8.1% | . | 1.9% | -1.4%[9.24 µM] | 4.3% | 0.0
CCc1nn(CC(=O)NCCCN2CCN(C)CC2)c(=O)c2cc3sccc3n12 | 6.3% | -0.8% | -11.3% | 7.6% | 16.9% | -11.2
CC(=O)Nc1cccc(-c2nc3ccccc3s2)c1 | -27.1% | -3.8% | -8.6% | -29.4% | -8.1% | -21.1
Cc1ccc2cc(CN(Cc3ccco3)Cc3nnnn3Cc3ccco3)c(=O)[nH]c2c1 | . | . | ? | . | 11.2µM* | .
C=CCn1c(=N)c(C(=O)NCCCOC)cc2c(=O)n3cccc(C)c3nc21 | -13.9% | -8.0% | ? | -7.0% | ? | -17.7
CC1(c2nnnn2C2CCCC2)CCC(=O)N1c1ccc2c(c1)OCCO2 (stereo not drawn) | 21.2% | . | 0.7% | 11.9% | -12.8% | -12.1
CCSc1nnc(NC(=O)c2ccccn2)s1 | ? | -13.1% | 5.01µM* | ? | 3.16µM* | 21.3
CCOC(=O)N1CCN(C(c2cc3ccccc3o2)c2nnnn2C(C)(C)C)CC1 (stereo not drawn) | 3.3% | . | -4.5% | 9.6% | ? | 3.4
CN(c1ccccc1)S(=O)(=O)c1ccc(Cl)c(C(=O)Nc2ccc(N3CCOCC3)cc2)c1 | ? | -4.2% | 3.26µM* | ? | 1.64µM* | -2.8
C[N+]1(C)CCN(CC(O)(c2ccccc2)C2CCCCC2)CC1 (stereo not drawn) | . | . | 2.2% | . | -14.7% | .
O=C(CSc1nc(-c2ccccc2)c(-c2ccccc2)[nH]1)N1CCN(S(=O)(=O)c2ccccc2)CC1 | -17.1% | -4.4% | 18.4µM* | -12.6% | 18.4µM* | ?
O=C(CN1CCN(S(=O)(=O)c2ccccc2)CC1)Nc1ccc([N+](=O)[O-])cc1 | ? | -2.5% | 18.4µM* | ? | 11.6µM* | 6.0
CC(=O)Nc1ccc(CN(C)CC2CCCN(CCc3cccc(C(F)(F)F)c3)C2)cc1 (stereo not drawn) | 20.6µM* | 2.0% | 13µM* | ? | ? | -69.2*
Cc1ccccc1CNC(=O)c1ccc2nc(C(C)C)oc2c1 | . | . | -29.0% | . | -22.3% | .
SMILES | HT1080 IDH1KD tx | uPA generation | TDP1 cell CPT | HT1080NT lethal | DT40 TDP1 no CPT | IL-1B inflam inh
CCS(=O)(=O)C1=NN2C(=N)/C(=C\c3ccc(SCc4ccco4)o3)C(=O)N=C2S1 | -11.2% | 14.9% | 6.7% | -0.4% | 15.2% | 1.8
O=C(O)c1ccc(Nc2nc(-c3cc4ccccc4oc3=O)cs2)cc1O | -9.9% | 2.7% | ? | -9.8% | ? | 0.0
CCC(C)(C)C1CCC2(CC1)NC(=O)N(CC(=O)N1CCN(C(=O)c3ccco3)CC1)C2=O (stereo not drawn) | 17.7% | 17.6% | -28.6% | 9.0% | -4.0% | -4.2
Cn1ccc2cc3c(cc21)CCN3C(=O)Nc1cccnc1 | 12.4% | ? | 7.5% | 11.6% | ? | -7.5
Cc1ccc(OCC(O)CNCc2ccc(F)cc2)cc1 (stereo not drawn) | ? | -1.2% | ? | ? | ? | -77.7*
CC[N+]1(C)CCC(O)(c2ccc(OC)cc2)C(C(=O)c2ccc(OC)cc2)C1 (stereo not drawn) | 4.61µM* | -13.1% | 0.651µM* | ? | 0.92µM* | -77.9*
Cc1ccc2cccc(OCCOCCOc3ccccc3Br)c2n1 | -3.7% | 0.5% | ? | 3.5% | 20.6µM* | -2.8
COc1cccc(C2=NOC(C(=O)Nc3cccnc3Cl)C2)c1OC (stereo not drawn) | -9.9% | 6.0% | -3.7% | -1.8% | -15.9% | 59.9
N#Cc1ccc(Oc2nc(Nc3ccc(F)cc3)nc(N3CCCC3)n2)cc1 | ? | . | ? | -3.7% | ? | -17.7
CCOc1ccc(CCNC(=O)CN2C(=O)NC3(CCCCC3)C2=O)cc1OCC | 6.3% | -14.5% | -13.8% | 5.5% | 12.3% | 0.5
COc1ccc(-n2c(=O)c(CCC(=O)N(C)Cc3cccs3)nc3ccccc32)cc1 | 9.9% | -4.3% | ? | 6.0% | ? | -9.5
O=C(NCCCN1CCCC1=O)c1ccc2c(=O)n(-c3ccccc3F)c(=S)[nH]c2c1 | 8.8% | 1.5% | -16.2% | 19.4% | -21.0% | 32.1
COc1ccccc1Cc1c(-c2ccc(OC)c(OC)c2)nc2c(Cl)cc(C(F)(F)F)cn12 | 2.4% | . | -26.8% | 15.3% | -27.1% | -20.2
COc1ccc(NC(=O)CSc2nc(-c3ccc(OC)c(OC)c3)[nH]c2-c2ccc(C)cc2)cc1 | . | . | 5.8µM* | . | ? | .
COc1ccc(-c2nc(C(=O)NCCCN3CCOCC3)cc3c2[nH]c2ccccc23)cc1OC | -7.9% | 14.4% | 13µM* | -3.6% | 3.66µM* | -24.0
